From PubChem BioAssay
Sampled rows, rich in hits. Any-hit rate of the full collection: about 3.2%.
RE007 growth inh – qHTS Assay for Inhibitors of the HIV-1 protein Vpr; S. pombe RE007 Vpr strain, BacTiter-Glo ATP luminescence, 24 h; Potency, µM (titrated, usually from 92.2 µM), without a hit: at the top dose activity change, negative = less growth, usual class: inhibitors; 0.21% of 360,000 active; AID 651644, 2012; active means well fitted falling curve with a large enough effect; inconclusive means small, poorly fitted or top-dose-only effect; inactive means no such curve, though single readings can be large or run the other way; further: nearly all actives have a fitted effect of over 50% in size
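Fission yeast RE007 carrying one integrated HIV-1 vpr copy, seeded at OD 0.01 in PMG+AL medium with 23 nL pinned compound. Grown 24 h at 30 degrees; viability read by BacTiter-Glo luminescence after 5 min.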
Sm TGR block – qHTS Assay for the Inhibitors of Schistosoma Mansoni Peroxiredoxins; Schistosoma mansoni thioredoxin glutathione reductase (TGR), Q962Y6; purified TGR, DTNB reduction, TNB absorbance 405 nm; Potency, µM (top dose mostly 114 µM), for the others: at the highest dose activity change, negative = inhibition, hits mostly inhibitors; 3% of 360,000 active; AID 485364, 2010; further: nearly all actives have a fitted effect of over 60% in size
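TGR 20 nM + NADPH 100 uM (dispensed conc.), cpd preinc 15 min RT; start with NADPH (500 uM addition) then DTNB (15 mM addition). Kinetic TNB absorbance, 405 nm filter. Four-parameter Hill fit across titration.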
AMA1 RON2 block – qHTS for Inhibitors of AMA1-RON; Towards Development of Antimalarial Drug Lead: Primary Screen. Plasmodium falciparum AMA1 (3D7) - RON2 peptide interaction. AlphaScreen AMA1-biotinylated RON2 peptide binding. Potency, µM (doses to about 58.2 µM), for the others: top-dose activity change, negative = inhibition, hits mostly inhibitors. 0.2% of 360,000 active. AID 720542, 2013;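 further: 0% = vehicle wells and -100% = peptide control; nearly all actives have a fitted effect of over 45% in size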
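AMA1 (3D7) with his tag at 25 nM final met compounds first, then biotinylated RON2 peptide at 25 nM; detection used donor plus acceptor beads, 10 µg/mL apiece, read by AlphaScreen after 30 min at room temperature.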
LmPK inhibitor – qHTS Assay for Inhibitors of Leishmania Mexicana Pyruvate Kinase (LmPK); purified LmPK, Kinase-Glo ATP luminescence, 1 h; Potency, µM (series often up to 57.5 µM), without a hit: top-dose activity change, negative = inhibition, most hits filed as inhibitors; 0.37% of 290,000 active; AID 1721, 2009
Target sequence (Q27686 whole entry, looked up): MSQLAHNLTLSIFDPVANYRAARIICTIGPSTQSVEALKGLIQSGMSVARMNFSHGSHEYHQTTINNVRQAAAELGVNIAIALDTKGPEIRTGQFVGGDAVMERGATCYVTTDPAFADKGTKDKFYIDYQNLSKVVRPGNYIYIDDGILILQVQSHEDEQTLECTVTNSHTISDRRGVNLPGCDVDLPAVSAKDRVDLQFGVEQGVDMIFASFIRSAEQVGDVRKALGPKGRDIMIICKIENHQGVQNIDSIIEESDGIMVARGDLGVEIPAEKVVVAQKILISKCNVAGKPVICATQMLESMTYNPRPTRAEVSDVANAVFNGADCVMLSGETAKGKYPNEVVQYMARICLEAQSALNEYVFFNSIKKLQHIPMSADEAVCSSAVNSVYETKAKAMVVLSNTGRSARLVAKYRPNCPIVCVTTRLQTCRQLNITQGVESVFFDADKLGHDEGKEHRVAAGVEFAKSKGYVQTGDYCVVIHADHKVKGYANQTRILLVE
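0.1 nM LmPK, 0.5 mM PEP, 0.1 mM ADP; 50 mM imidazole pH 7.2, 7 mM MgCl2, 50 mM KCl; 1 h RT. Kinase-Glo luminescence readout, normalized to no-enzyme (full inhibition) and uninhibited wells.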
Tb PYK inh – qHTS of Trypanosoma Brucei Inhibitors. pyruvate kinase (Trypanosoma brucei), Q57TT1. TbPYK enzyme, Kinase-Glo Plus ATP luminescence, 45 min. Potency, µM (titrated, usually from 76.8 µM), inactives show at the highest dose activity, negative = inhibition, usual class: inhibitors. 0.12% of 410,000 active. AID 624173, 2012; further: nearly all actives have a fitted effect of over 50% in size
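Screened from lowest to highest concentration, compounds were pinned into TbPYK/substrate mixtures, and ADP (130 uM final) was added. Plates sat at room temperature for 45 min prior to Kinase-Glo Plus detection by luminescence.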
* marks the source's active call; other numbers are inactive results; [ ] = remark or other dose. Unless noted, the call rests on the fitted dose curve; in most records, active means well fitted curve in the direction sought with a large enough effect; inconclusive means small, poorly fitted or top-dose-only effect, or another doubt; inactive means no such curve, though single readings can be large; an effect the other way counts as inactive or inconclusive. Unless noted, on the % scale 0 is the no-effect control and ±100 the full control effect; potency means the concentration at half of the fitted maximal effect.

Results for COc1cc(C(=O)NC2CCN(CC(=O)NC3CCCCC3C)CC2)cc(OC)c1OC (stereo not drawn) ?
RE007 growth inh: 4%; Sm TGR block: -1%; AMA1 RON2 block: 6%; LmPK inhibitor: 1%; Tb PYK inh: -2%

Results for Cc1cccc(CS(=O)(=O)Cc2ccc(C(=O)O)o2)c1 ?
RE007 growth inh: 1%; Sm TGR block: 25µM*; AMA1 RON2 block: 0%; LmPK inhibitor: -8%; Tb PYK inh: 4%

What do the screens show for `C(/C=C/c1ccco1)=N/N1CCN(c2ccccc2)CC1`?
RE007 growth inh: -28%; Sm TGR block: inconclusive; AMA1 RON2 block: inconclusive; LmPK inhibitor: -14%; Tb PYK inh: -16%

How did Cn1nc(-c2ccccc2F)c2cc(C(=O)NCc3cccc(Cl)c3)sc21 do in these assays?
Sm TGR block: -8%; Tb PYK inh: 0%

Results for COc1ccccc1Cc1nc2ccccc2nc1SCC(=O)N1CCN(c2ccccc2)CC1 ?
Sm TGR block: 10%; Tb PYK inh: -4%

How did COc1ccccc1-c1noc(-c2ccc(NCc3cccnc3)c([N+](=O)[O-])c2)n1 do in these assays?
Sm TGR block: -2%; Tb PYK inh: 1%

What do the screens show for `O=C(CCCC(=O)OCC(=O)c1ccc(F)cc1)Nc1cc(C(F)(F)F)ccc1Cl`?
RE007 growth inh: inconclusive; Sm TGR block: 0%; AMA1 RON2 block: -3%; LmPK inhibitor: 0%; Tb PYK inh: -6%

Results for C=C(C)C(=O)NNc1ccccc1 ?
RE007 growth inh: 126%; Sm TGR block: 1.6µM*; AMA1 RON2 block: 5%; LmPK inhibitor: 7%; Tb PYK inh: -9%

What do the screens show for `COc1ccc(-c2nc(CN3CCN(C(=O)c4ccco4)CC3)c(C)o2)cc1OC`?
RE007 growth inh: -5%; Sm TGR block: 28µM*; AMA1 RON2 block: 3%; LmPK inhibitor: 9%; Tb PYK inh: -12%

Results for Cc1ccc2c(c1)c1c(c(=O)n(-c3cccc(Cl)c3)c(=O)n1CC(=O)NCCC1=CCCCC1)n2C ?
Sm TGR block: 7%; Tb PYK inh: 2%

Results for CCCC(O)(CCC)C(=O)NN(C(=O)CCl)c1ccccc1 ?
RE007 growth inh: -3%; Sm TGR block: 11µM*; AMA1 RON2 block: 3%; LmPK inhibitor: 3%; Tb PYK inh: 1%

What do the screens show for `CNc1ccc(Br)cc(C(=O)/C=C/c2cccc(OC)c2)c1=O`?
RE007 growth inh: -20%; Sm TGR block: 3.2µM*; AMA1 RON2 block: -20%; LmPK inhibitor: 1%; Tb PYK inh: -18%

What do the screens show for `CC(=O)c1cccc(NC(=O)C(C)OC(=O)c2cccc(S(=O)(=O)N3CCN(C)CC3)c2)c1` (stereo not drawn)?
RE007 growth inh: 9%; Sm TGR block: 50µM*; AMA1 RON2 block: -2%; Tb PYK inh: 5%

What do the screens show for `CO/N=C/C(c1ncc(C(F)(F)F)cc1Cl)S(=O)(=O)c1ccccc1` (stereo not drawn)?
RE007 growth inh: -31%; Sm TGR block: -45%; AMA1 RON2 block: 7%; LmPK inhibitor: -5%; Tb PYK inh: 1%

What do the screens show for `COc1ccc(CCNc2nc(-c3ccco3)cc(C(F)(F)F)n2)cc1OC`?
RE007 growth inh: -5%; Sm TGR block: 1%; AMA1 RON2 block: -7%; LmPK inhibitor: 1%; Tb PYK inh: 0%

Results for Cc1c(C(=O)N(Cc2ccco2)Cc2cccs2)oc2ccccc12 ?
RE007 growth inh: -24%; Sm TGR block: 0%; AMA1 RON2 block: -5%[11.6 µM]; Tb PYK inh: -11%

What do the screens show for `Cc1cc(C)c(S(=O)(=O)NCC23C=CC(O2)C2C(=O)N(c4ccccc4)C(=O)C23)c(C)c1` (stereo not drawn)?
RE007 growth inh: 22µM*; Sm TGR block: 4.5µM*; AMA1 RON2 block: -11%; LmPK inhibitor: 3%; Tb PYK inh: -20%

What do the screens show for `O=c1cc(CSc2nnc3ccccn23)c2c(ccc3ccccc32)o1`?
RE007 growth inh: 3%; Sm TGR block: 45µM*; AMA1 RON2 block: 4%; LmPK inhibitor: 6%; Tb PYK inh: -11%

Results for Cn1ncc(SCc2ccccc2)c(Cl)c1=O ?
RE007 growth inh: 15%; Sm TGR block: 6%; AMA1 RON2 block: -4%; LmPK inhibitor: -2%; Tb PYK inh: -1%
